The values that follow come from PubChem BioAssay (NCI).

Common to all, as to assay: NCI-60 one-dose screen, 48 h (100 = growth as untreated, 0 = no growth, -100 = all killed)
What all share (conditions): 10 µM unless noted

In assay [1] the test system is DU-145 prostate.
Assay [2] concerns K-562 leukemia.
The test system of assay [3] is MALME-3M melanoma.
In assay [4] the test system is MDA-MB-231 breast.
For assay [5], the system named is RXF 393 renal.
Assay [6] has as its system SF-268 CNS.
Assay [7] relates to SF-295 CNS.
For assay [8], the system named is SF-539 CNS.
The test system of assay [9] is UACC-257 melanoma.
The test system of assay [10] is M14 melanoma.
The test system of assay [11] is HCT-15 colon.
In assay [12] the test system is HT29 colon.
The subject of assay [13] is SNB-75 CNS.
Assay [14] deals with SNB-19 CNS.
The subject of assay [15] is U251 CNS.
Assay [16] deals with PC-3 prostate.
Assay [17] concerns SK-MEL-5 melanoma.
In assay [18] the test system is UACC-62 melanoma.
Assay [19] has as its system LOX IMVI melanoma.
Assay [20] relates to SK-MEL-28 melanoma.

This is part of a sample that, as a whole, favours compounds with a hit. Of some 83,000 tested, about 20% had one in any assay.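 48-hour exposure, single concentration, 96-well plates; percent growth endpoint where 0 means no net growth. Active: below 10.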 A number with no mark means an inactive call. Calls of active or inactive are those of the source.

Consider `CCN(CC)CCCC(C)Nc1ccnc2cc(Cl)c(SCc3ccccc3)cc12` (stereo not given), for which the growth was 25.4% in assay [1]; -51.1% (active) in [2]; -77.3% (active) in assay [3]; -78.5% (active) in [4]; -91.1% (active) in [5]; -66.3% (active) in assay [6]. Moreover, the growth in assay [7] is -81.7% (active); in [8], -89.5% (active); in [9], -79.2% (active); in assay [10], -88.2% (active); in assay [11], -68.8% (active); in assay [12], -56.4% (active). The growth was -86.2% (active) in [13]; -34.9% (active) in assay [14]; -54.3% (active) in assay [15]; -7.16% (active) in assay [16]; -94.9% (active) in assay [17]; -90.8% (active) in [18]. Besides, the growth in [19] is -90.9% (active); in assay [20] it was -82.5% (active).

With `O=C1COCCN1c1ccc(NCc2cn(Cc3ccccc3)c3ccccc23)cc1`, the growth is 102% in assay [1]; 57.3% in [2]; 95.9% in [3]; 86.7% in [4]; 46.8% in assay [5]; 91.9% in assay [6]. For the same compound, the growth is 61.7% in assay [7]; 91.8% in assay [8]; 75.4% in [9]; 90.2% in assay [10]; 90.7% in [11]; 109% in [12]. In addition, the growth in [13] was 81.7%; in assay [14], 93.2%; in assay [15] it was 86.8%; in assay [16], 89%; in [17], 91.5%; in assay [18] it was 21.6%. Further, the growth in assay [19] is 92%; in assay [20], 102%.

As for `O=C1COCCN1c1ccc(Nc2nc(Cl)nc(N3CCOCC3)n2)cc1`, the growth in assay [1] is 102%; in assay [2], 100%; in assay [3] it was 96.3%; in [4] it was 103%; in assay [5], 92.4%; in assay [6] it was 99.4%. For the same compound, the growth in [7] was 94.4%; in assay [8] it was 96.5%; in assay [9], 98.2%; in assay [10], 98.2%; in [11], 91.8%; in assay [12], 89.4%. Further, the growth was 89.7% in assay [13]; 95.9% in assay [14]; 101% in [15]; 96.8% in assay [16]; 100% in [17]; 96% in assay [18]. For the same compound, the growth in [19] was 93.8%; in assay [20] it was 101%.

For the compound `CC(C)(C)c1cc(C(=O)Nc2ccc(C(=O)NCCN)cc2)cc(C(C)(C)C)c1`, the growth was 40.5% in assay [1]; -42.5% (active) in assay [2]; 15.1% in assay [3]; -43.7% (active) in [4]; 19.5% in assay [5]; 57% in assay [6]. In addition, the growth in assay [7] is 36.4%; in assay [8] it was -52.8% (active); in assay [9] it was 68.6%; in [10], -71% (active); in assay [11], 76.6%; in assay [12], -21.7% (active). Also, the growth was 55.6% in [13]; 33.6% in assay [14]; -6.92% (active) in assay [15]; 25.9% in [16]; 23.8% in [17]; -71.8% (active) in [18]. In addition, the growth in [19] is -65.5% (active); in assay [20] it was -64.4% (active).

Take `CC(C)OC(=O)Nc1cc(F)c(F)cc1F`: the growth in assay [1] is 110%; in assay [2], 111%; in assay [3], 89.9%; in assay [4], 103%; in assay [5] it was 104%; in [6] it was 101%. The growth in [7] was 102%; in assay [8], 96.2%; in [9], 94.8%; in [10], 93.7%; in assay [11], 98.1%; in assay [12], 99.3%. Further, the growth in assay [13] was 96.3%; in [14], 102%; in assay [15], 99.3%; in assay [16], 99.8%; in assay [17] it was 102%; in [18] it was 96.6%. Also, the growth in assay [19] is 109%; in [20] it was 96%.

Take `c1cc2ccc1CNCCN1CCNCc3ccc(cc3)Oc3ccc(cc3)CNCCN(CCNCc3ccc(cc3)O2)CCNCc2ccc(cc2)Oc2ccc(cc2)CNCC1`: the growth was -88.6% (active) in assay [1]; -23.7% (active) in assay [2]; -5.04% (active) in [3]; -87% (active) in assay [4]; -30.8% (active) in assay [5]; -88% (active) in assay [6]. The growth in assay [7] is 6.02% (active); in assay [8] it was -89.2% (active); in assay [9], 37.5%; in assay [10] it was 94.8%; in assay [11] it was 95.4%; in assay [12], -74.7% (active). The growth in [13] is -73.1% (active); in assay [14], -91.2% (active); in assay [15], -99.7% (active); in [16], -85.5% (active); in assay [17], 66.1%; in [18], -76% (active). Further, the growth in assay [19] is -94.1% (active); in [20] it was 14.7%.

In the case of `CC/C=C(\C)C(CCC)(CN=O)C(=O)OCC` (stereo not given), the growth in assay [1] is 111%; in [2] it was 114%; in [3], 105%; in [4], 94.8%; in [5], 123%; in [6], 105%. In addition, the growth in assay [7] was 112%; in assay [8], 98.9%; in assay [9], 85.8%; in assay [10] it was 99.3%; in [11], 99.6%; in assay [12] it was 106%. The growth in [13] is 81.9%; in [14], 105%; in assay [15] it was 99.3%; in assay [16], 98.3%; in assay [17], 111%; in assay [18] it was 110%. Also, the results for the growth in assay [19] and in assay [20] were 99.7% and 116%, respectively.
